# Reference: PubChem BioAssay (NCI)
# Compounds without any hit were thinned out: in the full panel of roughly 83,000, 20% have a hit.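 Cell lines were cultured in 96-well plates, exposed to a single compound concentration, and assessed for percent growth 48 hours later.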 Values without a mark were called inactive. Calls of active or inactive are those of the source. The calls were made as follows: active = growth percent below 10; inactive = the rest.
# Tested on: HL-60(TB) leukemia
# Test: NCI-60 one-dose screen, 48 h (100 = growth as untreated, 0 = no growth, -100 = all killed)
# Settings: 10 µM unless noted
row,Structure (SMILES),growth
1,CN(C)CCCNC(=O)c1cncnc1Nc1ccc2c(ccn2Cc2cccc(F)c2)c1,93.3%
2,CCn1c(=S)[nH]c2c(=O)n(C)c(=O)n(C)c21,100%
3,COc1ccc(-c2nc3sc(-c4ccc(Cl)cc4)cn3n2)cc1,105%
4,O=C1CC(c2ccc3c(c2)OCO3)c2ncn(-c3ccc(Cl)cc3)c2N1 (stereo not given),-9.97% (active)
5,COc1cnc2c(c1)C(=O)c1c-2n(CCCBr)c(=O)c2cc([N+](=O)[O-])ccc12,5.74% (active)
6,CC1(C)/C(=C\CO)C2CCC1C2 (stereo not given),94.1%
7,COc1cc(-c2cc(-c3nc4ccc(Cl)cc4[nH]3)[nH]n2)cc(OC)c1OC,38.4%
8,Oc1c(Br)c(Br)c(O)c(Br)c1Br,94.3%
9,COc1cc(C2C3=C(COC3=O)Nc3cc4c(cc32)OCO4)cc2c1OCO2 (stereo not given),-8.91% (active)
10,CC(=O)Oc1ccc(Nc2c3ccccc3nc3ccccc23)cc1,-5.02% (active)
11,NC1=C(/C(N)=N/O)C(c2ccccc2)c2ccc3ccccc3c2O1 (stereo not given),-19% (active)
12,CCOc1cc(/C=N\NC(=O)C[N+](C)(C)C)ccc1O,87.7%
13,O=C(c1nc2ccccc2[nH]1)C1[C@@H](c2cccc(O)c2)C2CC3CCCCC3N2[C@@]12C(=O)Nc1cc(Cl)ccc12 (stereo not given in full),6.59% (active)
14,COc1cc(C(=O)NNC(=O)c2ccccc2O)cc(OC)c1OC,80.4%
15,CO[C@H]1/C=C/O[C@@]2(C)Oc3c(C)c(O)c4c(O)c(c(/C=N/N5C(C)CN(Cc6ccc(C#N)cc6)CC5C)c(O)c4c3C2=O)NC(=O)/C(C)=C\C=C\[C@H](C)[C@H](O)[C@@H](C)[C@@H](O)[C@@H](C)[C@H](OC(C)=O)[C@@H]1C (stereo not given in full),-37% (active)
16,O=C1C(=O)/C(=C/c2ccccc2)CCCCCC/C1=C/c1ccccc1,46.6%
17,O=C(Cc1n[nH]c(=O)c2ccccc12)OCc1c(Cl)cccc1Cl,33.7%
18,COc1ccc(Cl)cc1Nc1nc(C(F)(F)F)ccc1C(=O)N/N=C/c1ccc(Cl)cc1,9.34% (active)
19,Cc1[nH]c(C(=O)Nc2nc3ccc(NC(=O)CCN)cc3s2)c(Cl)c1Cl,83.8%
20,C/C(=N/NC(=O)c1sc(=S)n(C)c1N)c1cc2cc(Cl)ccc2o1,113%

row,Structure (SMILES),growth
1,Cc1cc(Nc2nc(-c3cccnc3)nc3ccccc23)n[nH]1,53.4%
2,C/C(=C(/c1ccc(Cl)cc1)c1ccc(OCCN2CCCCCC2)cc1)c1ccccc1,63.6%
3,COc1cc(F)c(/C=C/c2cc(/C=C/c3cc(OC)c(OC)cc3F)n(-c3cc(F)cc(F)c3)n2)cc1OC,87.6%
4,Cc1ccc(C(=O)O)c(N)c1C,95.1%
5,Cc1ccc(/C=C/C(=O)C(=O)/C=C/c2ccc(C)cc2)cc1,93.3%
6,CC(C)(C)[Si](C)(C)OC1[C@@H](O[Si](C)(C)C(C)(C)C)[C@@H](CNC(=O)NC(=O)NC(=O)CCl)O[C@H]1n1cnc2c(NC(=O)Nc3ccccc3)ncnc21 (stereo not given in full),19.7%
7,Clc1ccccc1N=Cc1ccc2c(c1)OCO2,94.6%
8,CS(=O)(=O)Nc1cc(-c2ccc3ncnc(Nc4cccc(Cl)c4F)c3c2)cnc1Cl,80.1%
9,C[C@]12C[C@@H](c3ccoc3)OC(=O)[C@@H]1CC[C@]1(C)[C@@H]2CC[C@@H](O)[C@]1(C)O,9.31% (active)
10,N[C@H](C(=O)O)[C@@H]1CC(Cl)=NO1,34.9% [20 µM]
11,C[C@]12C=CC(=O)C=C1[C@@H](F)C[C@@H]1[C@@H]2[C@@H](O)C[C@@]2(C)[C@H]1CC[C@]2(O)C(=O)CO,107%
12,CCN1C(=O)N(CC)C2C1NN=c1s/c(=C3\C(=O)N(CC(C)C)c4ccccc43)c(=O)n12 (stereo not given),-43.8% (active)
13,O=C1/C(=C/c2ccc(C(F)(F)F)cc2)COc2ccc(O)cc21,-36.1% (active)
14,O=S1(=O)c2ccccc2Oc2ccccc21,89.5%
15,Clc1ccccc1/C=N\Nc1ccccn1,98.1%
16,CNC(=O)c1cc(Oc2ccc3nc(NC(=O)c4ccc5ncccc5c4)sc3c2)ccn1,87.8%
17,COc1cc2c(Nc3ccc(Br)cc3F)ncnc2cc1OCC1CCN(C)CC1,0.964% (active)
18,COc1ccccc1/C=C1\COc2ccc(O)cc2C1=O,1.08% (active)
19,O=[N+]([O-])c1ccc(Oc2ccc(-c3ccccc3)cc2)cc1,78.7%
20,CCCCCCCCCCCCOc1ccccc1C=O,89.9%
